The values below come from PubChem BioAssay (NCATS).

Records with an inconclusive call do not appear. Values without a mark were called inactive. Activity calls are given as the source filed them. The call rests on the fitted dose curve; in most records, active means well fitted curve in the direction sought with a large enough effect; inconclusive means small, poorly fitted or top-dose-only effect, or another doubt; inactive means no such curve, though single readings can be large; an effect the other way counts as inactive or inconclusive.

For assay [1], the target named is Rap guanine nucleotide exchange factor 3 (Homo sapiens) (UniProt O95398). In words: Confirmatory qHTS for agonist of cAMP-regulated guanine nucleotide exchange factor 3 (EPAC1) (AID 1645881; further: nearly all actives have a fitted effect of over 75% in size; further: potency means the concentration at half of the fitted maximal effect;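 on activation: EPAC1 catalysed release of BODIPY-GDP from Rap1B seen as fluorescence loss; 100% = effect of cAMP agonist control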). (Quantitative high-throughput screening tests each substance at several concentrations.)
Chain of Rap guanine nucleotide exchange factor 3 (Homo sapiens) (O95398 whole entry, looked up): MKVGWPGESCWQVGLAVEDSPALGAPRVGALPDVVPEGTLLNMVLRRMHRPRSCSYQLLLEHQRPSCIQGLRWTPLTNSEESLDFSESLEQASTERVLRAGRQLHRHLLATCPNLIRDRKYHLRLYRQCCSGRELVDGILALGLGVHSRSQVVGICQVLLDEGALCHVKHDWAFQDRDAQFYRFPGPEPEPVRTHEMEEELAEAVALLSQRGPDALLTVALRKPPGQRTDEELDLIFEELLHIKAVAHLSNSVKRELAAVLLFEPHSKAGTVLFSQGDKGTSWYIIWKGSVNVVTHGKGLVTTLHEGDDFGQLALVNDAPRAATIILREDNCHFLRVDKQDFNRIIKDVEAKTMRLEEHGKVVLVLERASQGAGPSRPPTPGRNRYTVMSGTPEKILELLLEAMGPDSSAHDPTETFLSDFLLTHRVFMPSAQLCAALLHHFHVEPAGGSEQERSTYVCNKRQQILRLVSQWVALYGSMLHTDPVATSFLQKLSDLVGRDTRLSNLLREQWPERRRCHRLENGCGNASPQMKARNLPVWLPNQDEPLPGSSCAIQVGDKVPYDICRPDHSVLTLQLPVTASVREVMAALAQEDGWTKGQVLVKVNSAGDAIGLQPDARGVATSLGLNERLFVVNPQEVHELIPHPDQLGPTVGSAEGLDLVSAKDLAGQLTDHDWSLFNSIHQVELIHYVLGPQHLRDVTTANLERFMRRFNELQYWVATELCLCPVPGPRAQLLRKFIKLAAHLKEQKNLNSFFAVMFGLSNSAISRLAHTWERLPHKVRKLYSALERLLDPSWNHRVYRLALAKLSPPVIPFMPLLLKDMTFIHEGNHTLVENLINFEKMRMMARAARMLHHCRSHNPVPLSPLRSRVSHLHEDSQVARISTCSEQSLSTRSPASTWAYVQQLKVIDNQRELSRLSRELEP
The target of assay [2] is Rap guanine nucleotide exchange factor 4 (Homo sapiens) (UniProt Q8WZA2). In words: Confirmatory qHTS for agonist of cAMP-regulated guanine nucleotide exchange factor 4 (EPAC2) (AID 1645884).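 Further: nucleotide exchange releases bodipy-GDP from Rap1 and this lowers its fluorescence; on the % scale 0 is the no-effect control and ±100 the full control effect; nearly all actives have a fitted effect of over 65% in size.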
Chain of Rap guanine nucleotide exchange factor 4 (Homo sapiens) (Q8WZA2 whole entry, looked up): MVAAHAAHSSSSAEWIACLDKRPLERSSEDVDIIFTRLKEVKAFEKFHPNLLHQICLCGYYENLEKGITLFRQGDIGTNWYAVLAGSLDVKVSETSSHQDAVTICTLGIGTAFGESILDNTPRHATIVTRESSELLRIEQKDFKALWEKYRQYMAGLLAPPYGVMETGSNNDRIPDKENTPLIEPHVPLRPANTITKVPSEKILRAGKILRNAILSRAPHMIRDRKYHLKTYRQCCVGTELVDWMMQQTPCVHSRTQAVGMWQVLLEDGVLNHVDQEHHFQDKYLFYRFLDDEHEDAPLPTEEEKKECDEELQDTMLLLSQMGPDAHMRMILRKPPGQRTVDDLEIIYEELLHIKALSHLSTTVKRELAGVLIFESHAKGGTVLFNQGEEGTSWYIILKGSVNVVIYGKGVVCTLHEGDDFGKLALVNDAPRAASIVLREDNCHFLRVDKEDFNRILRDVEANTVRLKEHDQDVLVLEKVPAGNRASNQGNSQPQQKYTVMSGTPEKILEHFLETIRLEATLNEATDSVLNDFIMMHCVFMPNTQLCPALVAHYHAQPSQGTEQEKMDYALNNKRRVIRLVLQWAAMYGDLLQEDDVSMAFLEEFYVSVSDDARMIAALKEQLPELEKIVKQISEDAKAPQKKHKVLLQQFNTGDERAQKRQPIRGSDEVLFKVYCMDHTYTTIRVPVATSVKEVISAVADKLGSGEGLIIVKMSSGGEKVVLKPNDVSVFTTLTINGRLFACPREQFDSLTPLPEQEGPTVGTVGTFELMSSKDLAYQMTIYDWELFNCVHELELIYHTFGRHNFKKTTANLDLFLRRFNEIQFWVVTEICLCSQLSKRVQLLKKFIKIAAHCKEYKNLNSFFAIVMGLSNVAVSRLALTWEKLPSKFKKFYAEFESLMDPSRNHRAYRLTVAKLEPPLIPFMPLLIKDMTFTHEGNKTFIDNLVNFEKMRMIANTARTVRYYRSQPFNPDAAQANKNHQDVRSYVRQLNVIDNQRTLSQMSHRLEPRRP
The target is the same in assay [3]. In words: Confirmatory qHTS for antagonist of cAMP-regulated guanine nucleotide exchange factor 4 (EPAC2) (AID 1645885). Further: nearly all actives have a fitted effect of over 25% in size. Further: potency means the concentration at half of the fitted maximal effect. On activity change, negative = inhibition: on the % scale 0 is the no-effect control and ±100 the full control effect.
Assay [4] concerns the target Rap guanine nucleotide exchange factor 3 (Homo sapiens) (UniProt O95398). In words: Counterscreen qHTS for antagonist of cAMP-regulated guanine nucleotide exchange factor 3 (EPAC1) (AID 1645888).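 Further: fluorescence loss as bound BODIPY-GDP is released from Rap1B; % of control where 0% means no effect.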 The method in brief:
(§1)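 Measured: fluorescence of BODIPY-GDP bound to Rap1B, which falls as exchange proceeds. Conditions include 50 uM competing GDP, 5 and 30 min reads, and a later cAMP challenge for antagonist detection.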
On the technique in general: The purpose of a counterscreen is to sort out artefacts and off-target activity.

For assay [5] the target is unchanged. In words: Counterscreen qHTS for agonist of cAMP-regulated guanine nucleotide exchange factor 3 (EPAC1) (AID 1645889). Further: % of control where 0% means no effect; nearly all actives have a fitted effect of over 40% in size. The method in brief: as §1

Take `Cc1ccccc1CN(C)CC(=O)Nc1c(C)cccc1C(C)C`: the Potency result in assay [1] and in assay [3] was “inactive” throughout. Also, the activation in assay [2] is 7.02% [at 17.1 µM, percent relative to cAMP agonist control]; in assay [5], -4.69% [at 30.8 µM]. The activity change, negative = inhibition in assay [4] is -6.66% [at 30.8 µM].
`C[C@@H]1CC=C[C@@H]2[C@H]1C(=O)N(Cc1ccccc1)[C@H]2c1ccccc1Br`: the Potency result in assay [1], in assay [2], in assay [3], in assay [4] and in assay [5] was “inactive” each time.
On to `CCOc1ccc(NC(=O)CN(C)S(=O)(=O)c2ccc(-c3ccc(=O)[nH]n3)s2)cc1`, for which, in assay [1], the Potency is 100 µM (active). The Potency entry in assay [2], in assay [3], in assay [4] and in assay [5] was “inactive” in each case.
Take `CC(=O)Nc1cccc(C(=O)/C=C/c2ccc(F)cc2)c1`: the Potency result in assay [1], in assay [2], in assay [3], in assay [4] and in assay [5] was “inactive” throughout.
Turning to `COc1ccc2sc(-c3ccc(N(C)C)cc3)c(C#CC(C)(C)O)c2c1`, the Potency result in assay [1], in assay [2], in assay [3], in assay [4] and in assay [5] was “inactive” in each case.
Consider `O=C(c1ccc(-c2nnc(Nc3cccc(Cl)c3)c3ccccc23)cc1)N1C[C@H]2C[C@H](C1)c1cccc(=O)n1C2`, for which the Potency entry in assay [1], in assay [2], in assay [3], in assay [4] and in assay [5] was “inactive” each time.
With `CCc1ccc(N(C(=O)c2csnn2)C(C(=O)NCc2ccccc2)c2ccco2)cc1` (stereo not given), the Potency entry in assay [1], in assay [2], in assay [4] and in assay [5] was “inactive” in each case. Also, the Potency in assay [3] is 16.9 µM (active).
Regarding `Cc1ccc(C(C)C)c(OCCCn2c(=O)oc3ccc(C)cc32)c1`, the Potency entry in assay [1], in assay [2], in assay [3], in assay [4] and in assay [5] was “inactive” each time.
`CCOc1ccc(-n2c(C)nc3cc(C(=O)NCc4ccc(C)cc4)ccc32)cc1`: the Potency result in assay [1], in assay [2], in assay [3], in assay [4] and in assay [5] was “inactive” each time.
Turning to `CCC(=C(c1ccc(OC)cc1)c1ccc(OC)cc1)c1cn(CC(O)CN2CCN(C)CC2)c2ccccc12` (stereo not given), the Potency result in assay [1] and in assay [3] was “inactive” each time. Further, the activation in assay [2] is 8.96% [at 17.1 µM, percent relative to cAMP agonist control]; in assay [5], 25.5% [at 30.8 µM]. For the same molecule, in assay [4], the activity change, negative = inhibition was -21.5% [at 30.8 µM].
For `N#Cc1c(NC(=O)C2CC=CCC2C(=O)O)sc2c1CCCCCC2` (stereo not given), the Potency entry in assay [1] and in assay [3] was “inactive” in each case. Further, the activation in assay [2] is -2.41% [at 17.1 µM, percent relative to cAMP agonist control]; in assay [5] it was 6.58% [at 30.8 µM]. In addition, in assay [4], the activity change, negative = inhibition is -15.2% [at 30.8 µM].
As for `CCCCC(CC)C(=O)Nc1ccc(Nc2ccccc2)cc1` (stereo not given), the Potency entry in assay [1], in assay [2], in assay [3], in assay [4] and in assay [5] was “inactive” each time.
On to `COc1cccc(C2CC(c3cccs3)=NN2C(=O)c2ccco2)c1O` (stereo not given), for which the Potency result in assay [1] and in assay [3] was “inactive” in each case. Besides, the activation in assay [2] was 3.1% [at 17.1 µM, percent relative to cAMP agonist control]; in assay [5] it was 8.43% [at 30.8 µM]. In assay [4], the activity change, negative = inhibition was -12.7% [at 30.8 µM].
Turning to `Cc1ccc(C(=O)c2no[n+]([O-])c2C(=O)c2ccc(C)cc2)cc1`, the Potency entry in assay [1], in assay [2], in assay [3], in assay [4] and in assay [5] was “inactive” in each case.
For `COc1ccc(-c2[nH]c(-c3ccc(F)cc3)nc2SCC(=O)Nc2ccc(OC)c(OC)c2)cc1`, the Potency result in assay [1], in assay [2], in assay [3], in assay [4] and in assay [5] was “inactive” in each case.
Turning to `CCCCNC(=O)CN1CCN(c2ncc(NC(=O)c3ccc(Cl)cc3)cc2C(=O)O)CC1`, the Potency result in assay [1], in assay [2], in assay [3], in assay [4] and in assay [5] was “inactive” throughout.
For `CCCC(=O)OCCNc1cc(SCc2ccco2)c2nonc2c1[N+](=O)[O-]`, the Potency entry in assay [1] and in assay [3] was “inactive” in each case. In addition, the activation in assay [2] is 4.83% [at 17.1 µM, percent relative to cAMP agonist control]; in assay [5] it was 26.5% [at 30.8 µM]. Moreover, the activity change, negative = inhibition in assay [4] was 14.3% [at 30.8 µM].
Consider `COc1cc(O)c(C(CC(=O)N2CCCC(C)C2)c2ccc3c(c2)OCO3)c(OC)c1` (stereo not given), for which the Potency result in assay [1] and in assay [3] was “inactive” throughout. Besides, the activation in assay [2] is -10.6% [at 17.1 µM, percent relative to cAMP agonist control]; in assay [5], 13.2% [at 30.8 µM]. In addition, the activity change, negative = inhibition in assay [4] was -20% [at 30.8 µM].
As to `COC(=O)c1ccc2nc(-c3ccco3)c(Cc3ccccc3)n2c1`, the Potency entry in assay [1] and in assay [3] was “inactive” in each case. Also, the activation was 7.95% [at 17.1 µM, percent relative to cAMP agonist control] in assay [2] and 10% [at 30.8 µM] in assay [5]. The activity change, negative = inhibition in assay [4] is -11.9% [at 30.8 µM].
With `CC1(NC(=O)CCc2nc3sc4c(c3c(=O)[nH]2)CCCC4)CCS(=O)(=O)C1` (stereo not given), the Potency entry in assay [1] and in assay [3] was “inactive” throughout. In addition, the activation was 0.392% [at 17.1 µM, percent relative to cAMP agonist control] in assay [2] and 8.58% [at 30.8 µM] in assay [5]. In addition, in assay [4], the activity change, negative = inhibition is -17% [at 30.8 µM].
